# In the library only some 1.6% were active in any assay of this set; here they are far more common.
# GRK2 inh – inhibitors of human GRK2 displacing RNA aptamer; P25098; bead flow cytometry, FAM-aptamer displacement from GRK2; inhibition of aptamer binding, % at 10 µM; actives 0.59% (n = 330,000);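 active = inhibition of aptamer binding above 40%, roughly 3 SD of noise, on plates passing a quality check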;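 note: median bead fluorescence of bound FAM aptamer so fluorescent compounds give negative values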
# Efflux pump inh – antifungal efflux pump inhibition, Nile Red retention; S. cerevisiae Candida pump triplex; inhibition, % at 10 µM; actives 0.44% (n = 330,000); AID 485275;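 active = plate passing quality check with inhibition over a set limit, or well fluorescence over plate mean plus 4 SD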;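 note: Nile Red retained in pooled yeast measured as flow cytometry median fluorescence; 0% = buffer negative control and 100% = Enniatin B positive control; higher means more Nile Red kept so more efflux inhibition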
# ATG4B inhibitor – blocks human ATG4B protease cleavage of LC3 substrate; inhibition, % at 8.33 µM; Q9Y4P1; ATG4B cleavage of LC3-PLA2, NBD-HPC fluorescence, 1 h; actives 0.51% (n = 340,000); in the data active = inhibition above about 40%
# Target sequence (Q9Y4P1 whole entry, looked up): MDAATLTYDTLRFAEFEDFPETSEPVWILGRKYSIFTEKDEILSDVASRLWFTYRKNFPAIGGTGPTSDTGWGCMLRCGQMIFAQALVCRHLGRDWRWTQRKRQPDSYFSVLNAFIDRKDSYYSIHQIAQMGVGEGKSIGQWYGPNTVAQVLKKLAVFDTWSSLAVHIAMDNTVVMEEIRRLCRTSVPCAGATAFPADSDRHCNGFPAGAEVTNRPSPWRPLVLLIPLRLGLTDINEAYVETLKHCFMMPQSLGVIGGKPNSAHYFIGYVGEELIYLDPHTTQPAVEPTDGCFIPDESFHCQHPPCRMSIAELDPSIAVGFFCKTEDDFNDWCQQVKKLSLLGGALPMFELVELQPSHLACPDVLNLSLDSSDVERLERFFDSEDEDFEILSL
# Yeast superoxide – caloric restriction mimetics inhibiting age-related superoxide in yeast | S. cerevisiae aged cells, superoxide DHE fluorescence; hits give low values | superoxide response (% of plate mean), % at 10 µM | actives 0.18% (n = 330,000);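 active = superoxide response under a set limit, about three screen SD below normal, cut at about 65% in these data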;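 note: yeast aged for seven days with compound at 30 °C before DHE staining; 100% = average MFI of all compound-treated wells on the plate with controls excluded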
# GRK2 CP1 – confirmation of human GRK2 inhibitors displacing RNA aptamer; shares compounds with GRK2 inh; bead-bound GRK2, FAM-aptamer displacement, flow cytometry; aptamer displacement, % at 10 µM; actives 4% (n = 2,000); AID 504451;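 active = aptamer displacement above 40%, near three times the noise of non-fluorescent compounds, on plates passing quality checks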;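 note: negative values mostly reflect intrinsic compound fluorescence rather than true enhancement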
# Aptamer quench – fluorescent aptamer quenching in GRK2 counter-screen dose response; shares compounds with GRK2 inh; Fluorescent RNA aptamer beads, flow cytometry; hits give high values; fluorescence change (kMESF span), kMESF (test concentration not listed); 110 tested, under 10 active;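 active = compounds whose bead fluorescence drops by more than 37 kMESF across the dose range, marking them as dye quenchers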
# Aptamer quench SP – counter-screen for GRK2 aptamer inhibitors: fluorescent aptamer quenchers | shares compounds with GRK2 inh | Carboxyfluorescein RNA aptamer on beads, flow cytometry quenching; hits give low values | fluorescence response (% of DMSO), % at 10 µM | 2,000 tested, under 10 active | AID 504580;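 active = compounds that quench the bead-bound fluorescent RNA probe, cutting fluorescence to under half of the solvent control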;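 note: counterscreen run without GRK2 so only probe quenching by compound is measured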
# GRK2 confirm 2 – confirmation of human GRK2 inhibitors binding RNA aptamer site; inhibition of aptamer binding, % at 10 µM; shares compounds with GRK2 inh; bead-bound GRK2, FAM-aptamer displacement, flow cytometry; AID 504782; 360 tested, under 10 active;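 active = inhibition of aptamer binding above 40%, about triple the noise seen with nonglowing compounds, on plates passing quality control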;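 note: negative values mostly come from compounds that fluoresce themselves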
# FAM quench CP2 – quenches fluorescent RNA aptamer, GRK2 hit artifact. shares compounds with GRK2 inh. carboxyfluorescein RNA aptamer beads, flow cytometry quenching; hits give low values. fluorescence response vs DMSO, % at 10 µM. 360 tested, under 10 active. AID 588494;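 active = response vs DMSO under 50%, meaning signal dropped by over half, treated as fluorescence quencher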;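 note: labelled aptamer on streptavidin beads without GRK2 as a quench counter-screen; 100% = bead fluorescence of DMSO wells and lower means quenching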
# FAM quench DR – quenches fluorescent RNA aptamer, GRK2 hit artifact | AID 588496 | fluorescence ratio to DMSO, % at 11.1 µM | Bead-bound FAM RNA aptamer fluorescence quenching, flow cytometry; hits give low values | shares compounds with GRK2 inh | 35 tested, under 10 active;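 active = compounds that dim the fluorescent label, raw bead signal shifting by over 33 units between lowest and highest dose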
# ATG4B conf – confirmation of human ATG4B inhibitors. inhibition, % at 8.33 µM. AID 504757. shares compounds with ATG4B inhibitor. ATG4B protease fluorescent substrate cleavage assay. actives 92% (n = 320); in the data active = inhibition above about 39%
# PLA2 ctr – PLA2 (human) inhibition in ATG4B counter-screen; shares compounds with ATG4B inhibitor; purified PLA2, NBD-C6-HPC fluorescence, 45 min; actives 66% (n = 1,600); AID 588402; inhibition, % at 8.33 µM; in the data active = inhibition above about 50%
# Target sequence (P04054 whole entry, looked up): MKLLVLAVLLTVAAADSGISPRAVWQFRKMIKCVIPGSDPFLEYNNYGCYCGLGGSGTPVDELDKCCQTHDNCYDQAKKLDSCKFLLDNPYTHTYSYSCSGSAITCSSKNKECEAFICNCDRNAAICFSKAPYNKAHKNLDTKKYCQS
# The depositor's hits bear a star; x = not tested or not shown.
SMILES,GRK2 inh,Efflux pump inh,ATG4B inhibitor,Yeast superoxide,GRK2 CP1,Aptamer quench SP,others
Cc1c(Br)c(C(=O)N2CCc3ccccc32)nn1C,0,0,2,93,x,x,
CCCN1CC(O)=C(C#N)C1=O,2,0,1,122,x,x,
CC1CCN(C(=O)c2ccc3ccccc3c2)CC1,2,0,1,95,x,x,
Cc1c(NC(=O)C(C)OC(=O)CCC2CCCC2)c(=O)n(-c2ccccc2)n1C (configuration not stated),4,0,-2,90,x,x,
CCN1/C(=C/C(C)=C/c2sc3ccccc3[n+]2CC)Sc2ccccc21,100*,0,52*,97,99*,92,Aptamer quench=0.6;ATG4B conf=49*;PLA2 ctr=37
Cn1c(SCC(=O)NN2C(=O)NC(C)(c3ccccc3)C2=O)nnc1-c1ccncc1 (configuration not stated),5,0,-10,83,x,x,
Cc1c(Cl)cccc1NS(=O)(=O)c1ccc2c(c1)C1C=CCC1C(c1ccc(C(=O)O)cc1)N2 (configuration not stated),52*,0,101*,99,4,93,PLA2 ctr=92*
COCCNc1nc(-c2cc(C)c(C)cc2C)cs1,0,0,8,82,x,x,
CCN1CCCC1CNC(=O)Cn1nc(C)n2nc(-c3ccccc3)cc2c1=O (configuration not stated),0,0,1,106,x,x,
COc1ccc(/C=C2\CCC(C3CCCC3)C2=O)cc1Cn1nc(C)cc1C (configuration not stated),1,0,35,88,x,x,
c1ccc(Cn2ncc3ccccc32)cc1,26,0,2,114,2,98,
Cc1ccc(S(=O)(=O)N2[C@@H](c3ccc(C(C)(C)C)cc3)C(C(=O)O)=CC[C@H]2c2ccc(Cl)cc2)cc1,0,0,46*,72,x,x,PLA2 ctr=55*
CC[C@H](C)/C=C/C1=CC2=C(Cl)C(=O)[C@@]3(C)OC(=O)C(C(=O)[C@H](C)[C@@H](C)O)=C3C2=CO1,69*,1,42*,107,3,104,PLA2 ctr=54*
Cc1ccc2cccc(N=Cc3c(C)[nH]n(-c4ccccc4)c3=O)c2n1,0,1,-31,100,-7,98,
CCN1C(=O)[C@H]2[C@@H](c3ccc(-c4ccc(C(C)=O)cc4)cc3)N[C@@](C)(C(=O)OC)[C@H]2C1=O,0,0,-3,99,x,x,
O=C1Nc2ccccc2S/C1=C/NCc1ccccc1Cl,0,0,55*,88,x,x,PLA2 ctr=61*
COCCN(C(=O)c1cc2c(s1)CCC2)c1c(N)n(CC(C)C)c(=O)[nH]c1=O,43*,0,2,94,17,99,
COc1ccc(C(=O)/C=C/c2cccc(OCc3ccccc3)c2)cc1CSCC(=O)O,1,0,49*,103,x,x,PLA2 ctr=61*
COC/C=C/C1=CC2=CC(=O)C(C)(OC(=O)C3CCCC3)C(=O)C2=CO1 (configuration not stated),4,0,33,93,x,x,
CCC(=O)N(Cc1c(C)nn(-c2ccccc2)c1Cl)c1ccc(Cl)cc1,1,0,4,110,x,x,
CCOC(=O)C1NN=C(C(=O)c2ccccc2)C1c1ccccc1 (configuration not stated),0,0,-9,101,x,x,
CCC1CCCCN1CCCNC(=O)C1CCN(c2nnc(-n3cccc3)s2)CC1 (configuration not stated),0,0,3,88,x,x,
Cc1ccc(C(=O)NC(C)CCc2ccccc2)cc1[N+](=O)[O-] (configuration not stated),1,0,-12,88,x,x,
N#C/C(=C\c1ccc(O)c(O)c1)C(=O)N1CCCC1,0,0,0,88,x,x,
CCOC(=O)c1cnc(SC2CC(=O)N(c3ccc(OC)c(OC)c3)C2=O)nc1N (configuration not stated),45*,0,-2,96,-4,98,
SMILES,GRK2 inh,Efflux pump inh,ATG4B inhibitor,Yeast superoxide,GRK2 CP1,Aptamer quench SP,others
C=CCn1c(CNC(=O)c2ccco2)nnc1SCC(=O)c1ccccc1,80*,0,-1,103,-4,97,
COc1cccc(/C=N/NC(=O)CSc2ccccc2C)c1O,0,1,-7,89,x,x,
CC(C(=O)Nc1ccc2c(c1)OCCO2)N(C)Cc1c(F)cccc1Cl (configuration not stated),4,0,3,102,x,x,
Cc1cccn2c(=O)c3cc(C(=O)NCc4ccc(F)cc4)c(=N)n(CC4CCCO4)c3nc12 (configuration not stated),7,0,-3,87,x,x,
CC1CC(C)CN(C(=O)c2ccc(C(=O)c3ccccc3)cc2)C1 (configuration not stated),0,0,42*,103,x,x,ATG4B conf=66*;PLA2 ctr=44
CCc1ccccc1NC(=S)NCCSc1ccc(Cl)cc1,0,0,66*,98,x,x,PLA2 ctr=80*
CNC[C@@H]1Oc2ccc(NS(=O)(=O)c3ccc(Cl)cc3)cc2C(=O)N([C@H](C)CO)C[C@@H]1C,0,0,-14,93,x,x,
CCn1cc(C(=O)NC(C)C)c(=O)c2cc(F)c(N3CCN(C(=O)c4ccco4)CC3)cc21,88*,0,-5,93,-1,102,
O=S1(=O)N(Cc2ccccc2F)CCCN1Cc1c(F)cccc1Cl,1,0,68*,84,x,x,PLA2 ctr=83*
CC1CC(C)CN(C(=O)c2ccc3ccccc3c2)C1 (configuration not stated),0,0,54*,96,x,x,PLA2 ctr=50*
CCC(C)NC(=O)CNC(=O)c1nn(-c2ccc(OC)cc2OC)c(=O)c2ccccc12 (configuration not stated),0,0,-7,79,0,102,
CC1CCN(S(=O)(=O)c2ccc(C(=O)OC(C)C(=O)NC3CCCCC3C)cc2)CC1 (configuration not stated),0,0,3,114,-23,98,

# Screening results from PubChem.
